D2 ag-1 = agonists of human D2 dopamine receptor. actives 0.53% (n = 340,000). P14416. HEK293 T-REx D2 cells, calcium flux agonist mode. activation, % at 2 µM. AID 485358;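 active = activation over 3 SD above normal in the single-dose calcium agonist read, cut at about 30% in these data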
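Tetracycline-induced HEK293 Trex cells with D2 receptor force-coupled to calcium signaling, plated overnight at 30 C and loaded with no-wash calcium dye. Calcium flux read kinetically for 180 s after compound addition; responses flag agonists.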
D2 PAM-1 = positively modulates the human D2 dopamine receptor allosterically; HEK293 T-REx D2, calcium flux, EC20 dopamine potentiation; potentiation, % at 10 µM; AID 485347; actives 0.34% (n = 340,000); P14416;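 active = potentiation over 3 SD above the plate norm, cut at about 30% in these data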
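Cells plated with tetracycline inducer and held overnight at 30 C; calcium dye loaded 30–90 min at room temperature; baseline taken, compound added and read 180 s; EC20 dopamine then added and read 180 s.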
D2 antag = antagonizes the human D2 dopamine receptor; HEK293 TREx D2 cells, calcium flux, dopamine EC80; inhibition, % at 10 µM; actives 2% (n = 340,000); in the data active = inhibition above about 30%; inactive = below that, where a call was filed
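Compounds are added to dye-loaded, induced HEK293 T-REx cells coupled to calcium release via D2; after a 3 min kinetic read an EC80 dopamine stimulus is given and fluorescence is recorded for 3 more min.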
D2 ag-2 = human D2 receptor agonism in beta-arrestin assay | DiscoveRx PathHunter D2 beta-arrestin, luminescence, 90 min; 100% = 57 uM dopamine signal | activation, % (test concentration not listed) | actives 0.084% (n = 360,000); in the data active = activation above about 40%; inconclusive = between about 15% and that limit
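DiscoveRx PathHunter D2 beta-arrestin cells (2,100/well) attached overnight, then compound-stimulated 90 min at 37 C in HBSS/10 mM HEPES/0.1% Tween-20 buffer; beta-galactosidase complementation read by luminescence after 1 h at ambient temperature. Dopamine 57 uM final (EC100) as control.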
D2 PAM-2 = positive allosteric modulators of human D2 dopamine receptor; P14416; DiscoveRx D2 beta-arrestin cells, luminescence, 90 min; 100% = 57 uM dopamine signal; actives 0.23% (n = 360,000); potentiation, % (test concentration not listed); in the data active = potentiation above about 50%; inconclusive = mostly about 30% to 49%
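D2 cells co-treated with compound plus 50 nM dopamine (EC20) for 90 min at 37 deg C to detect potentiation. Beta-arrestin recruitment was read as enzyme-fragment luminescence after 1 h at ambient temperature. Full response was set by 57 uM dopamine.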
D3 ag = confirmation of human D3 dopamine receptor agonists, beta-arrestin; shares compounds with D2 ag-1; DiscoveRx D3 beta-arrestin cells, luminescence, 90 min; Potency, µM (highest dose often 76.9 µM), hits mostly activators; actives 4% (n = 2,300); also: nearly all actives have a fitted effect of over 70% in size
Target sequence (P35462 whole entry, looked up): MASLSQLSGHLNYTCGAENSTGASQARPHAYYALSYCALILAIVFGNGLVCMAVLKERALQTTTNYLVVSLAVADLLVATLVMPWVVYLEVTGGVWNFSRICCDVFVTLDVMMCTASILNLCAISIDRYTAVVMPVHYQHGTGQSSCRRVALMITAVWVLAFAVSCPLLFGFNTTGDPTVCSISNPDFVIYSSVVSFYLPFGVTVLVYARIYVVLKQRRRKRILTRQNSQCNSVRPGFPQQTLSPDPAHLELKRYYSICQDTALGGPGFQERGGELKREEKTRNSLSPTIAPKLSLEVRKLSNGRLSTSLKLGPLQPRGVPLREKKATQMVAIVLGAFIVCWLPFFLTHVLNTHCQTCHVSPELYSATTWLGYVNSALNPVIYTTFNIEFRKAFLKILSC
D2 ag-3 = D2 receptor agonism, beta-arrestin counterscreen. DiscoveRx PathHunter D2 beta-arrestin, luminescence, 90 min; response scale: percent relative to full dopamine signal. actives 5.9% (n = 2,300). shares compounds with D2 ag-1. Potency, µM (doses to about 76.9 µM), hits mostly activators. AID 720507; also: nearly all actives have a fitted effect of over 70% in size
Of the large screens only hits and unclear results are named; the others gave an inactive call (follow-up assays come after a bar, where shown). Rows were chosen to be rich in hits. Some 2.4% of all compounds tested hit in one or more screens of this group. Unless noted, calls follow the shape of the dose curve; as a rule, active = well fitted activation curve with a large enough effect; inconclusive = small, poorly fitted or top-dose-only effect; inactive = flat fitted curve, though single readings scatter.

O=C(COc1ccccc1Cl)Nc1ccc(C(=O)O)cc1NC(=O)COc1ccccc1Cl	none
COc1ccccc1NC(=O)CSc1ccc(-c2ccccn2)nn1	none
OC(COc1ccc2ccccc2c1)CN1CCN(c2ccc(F)cc2)CC1 (configuration not stated)	D2 ag-1 53 | D3 ag inconclusive | D2 ag-3 inactive
Nc1nc(CN2CCN(c3ccc(F)cc3)CC2)nc(N2CCCc3ccccc32)n1	D2 ag-1 59.8, D2 antag 54.4 | D3 ag inactive | D2 ag-3 inactive
N#Cc1ccc(NC(=O)CN2CCN(c3ccccn3)CC2)cc1	D2 ag-1 77, D2 antag 68, D2 ag-2 48 | D3 ag inconclusive | D2 ag-3 40µM
Cc1cc(C)c(NC(=O)CSc2ncc(S(=O)(=O)c3ccc(C(C)(C)C)cc3)c(=O)[nH]2)c(C)c1	none (no result: D2 antag, D2 ag-2, D2 PAM-2)
Nc1nonc1-n1nnc(C(=O)N/N=C/c2ccc(Br)cc2)c1-c1ccc2c(c1)OCO2	D2 antag 41 | D3 ag inactive | D2 ag-3 inactive
CC(=O)CSc1nnc(-c2ccc(S(=O)(=O)N3CCOCC3)cc2)n1C	none (no result: D2 ag-1, D2 PAM-1, D2 antag) | D3 ag inactive | D2 ag-3 inactive
CCOC(=O)c1sc2nc3c(cc2c1N)COC(C)(CC)C3 (configuration not stated)	none
O=C(Nc1ccc(Cc2ccncc2)cc1)C1CCC(N2C(=O)C3CCCCC3C2=O)CC1 (configuration not stated)	none
Cc1cc(C(=O)OCC(=O)NC2(C#N)CCCCC2)c(C)o1	none
COc1cccc(OC)c1OCC(O)CN1CCN(c2ccc(F)cc2)CC1 (configuration not stated)	D2 ag-1 56, D2 antag 73 | D3 ag inactive | D2 ag-3 inactive
O=C(c1ccccc1)[C@@H]1[C@@H](C(=O)c2ccc(F)cc2)[C@@]2(C(=O)Nc3ccccc32)[C@H]2c3ccccc3C=CN12	D2 ag-1 57 | D3 ag inactive | D2 ag-3 inactive
CC(C)(C)c1ccc(OCC(O)CN2CCN(c3ccccn3)CC2)cc1 (configuration not stated)	D2 ag-1 86.0, D2 antag 86.6, D2 ag-2 inconclusive, D2 PAM-2 55.5 | D3 ag inconclusive | D2 ag-3 15.8µM
O=C(CN1CCN(c2ccccc2)CC1)N1CCN(c2ccccc2)CC1	D2 ag-1 47.1 | D3 ag inconclusive | D2 ag-3 inactive
O=C(CC1NCCc2ccccc21)Nc1ccccc1Cl (configuration not stated)	none | D3 ag inactive | D2 ag-3 inactive
Cc1cccc(C)c1NC(=S)NCCc1ccc(O)c(O)c1	D2 ag-1 57, D2 antag 67 | D3 ag inactive | D2 ag-3 inconclusive
CC(=O)N1CCc2cc(S(=O)(=O)NCCCN3CCN(Cc4ccccc4)CC3)ccc21	D2 ag-1 42.1, D2 antag 43.8 | D3 ag inactive | D2 ag-3 inactive
Cn1c(=O)cc(OCCCC(=O)Nc2ccc(F)cc2)c2ccccc21	none (no result: D2 ag-1, D2 antag, D2 ag-2, D2 PAM-2)
CCN1CCN(Cc2ccc(OC)c(OCc3ccccc3)c2)CC1	none
Cc1cccc(NC(=O)C2CCCN(S(=O)(=O)c3c(C)noc3/C=C/N(C)C)C2)c1C (configuration not stated)	none (no result: D2 antag, D2 ag-2, D2 PAM-2)
Cc1ccsc1C(=O)NNC(=O)c1ccncc1	none | D3 ag inactive | D2 ag-3 inactive
CCn1cc(CN2CCC(n3nccc3NC(=O)c3ccccc3OC)CC2)cn1	none
COc1cccc(CNC(=O)CCC2CCCN(C(=O)c3cc(C4CC4)[nH]n3)C2)c1 (configuration not stated)	D2 antag 63 | D3 ag inactive | D2 ag-3 inactive
CC(Oc1ccc(Br)cc1)C(=O)NNC(=O)CCN1CCN(c2ccccc2)CC1 (configuration not stated)	D2 ag-1 38, D2 antag 61 | D3 ag inactive | D2 ag-3 inconclusive
Cc1cccc(NC(=O)c2nc[nH]c2C(=O)N[C@@H](C)c2ccccc2)c1	none | D3 ag inactive | D2 ag-3 inactive
Cc1cc(C(=O)N2CCN(c3cccc(C)c3C)CC2)c2c(C)nn(-c3ccccc3)c2n1	none (no result: D2 antag, D2 ag-2, D2 PAM-2)
CCN1C(=O)[C@H]2[C@@H](c3ccc(C)cc3)N3C(=O)N(c4ccc(C)cc4)C(=O)[C@@]3(Cc3ccc(Cl)cc3)[C@H]2C1=O	D2 ag-1 45 | D3 ag inactive | D2 ag-3 inactive
CCOc1ccc(NC(=O)CCN2CCN(c3ccccc3)CC2)cc1	D2 ag-1 97.9, D2 antag 83.2, D2 ag-2 inconclusive | D3 ag inconclusive | D2 ag-3 inconclusive
O=C(CSc1ccccc1)Nc1ccc2c(c1)OCCO2	none
CC(OC(=O)CNC(=O)c1ccc(Br)cc1)C(=O)NC1CCCCC1C (configuration not stated)	none | D3 ag inactive | D2 ag-3 inactive
O=C(CSc1nc(-c2cccs2)nc2cc(=O)[nH]n12)Nc1cccc(C(F)(F)F)c1	none (no result: D2 antag, D2 ag-2, D2 PAM-2)
Cc1ccc(NC(=S)N2CCN(c3ccccn3)CC2)c(C)c1	D2 ag-1 34, D2 antag 31 | D3 ag inactive | D2 ag-3 inactive
Cn1nnnc1Sc1ncnc2scc(-c3cccs3)c12	D2 PAM-1 31 (no result: D2 ag-2, D2 PAM-2) | D3 ag inactive | D2 ag-3 inactive
Cc1ccc(C)c(NC(=O)Cn2cc(C(=O)C3CCCCC3)c3ccccc32)c1	none (no result: D2 antag, D2 ag-2, D2 PAM-2)
O=C1OC(N2CCN(C(=O)c3ccco3)CC2)c2ccccc21 (configuration not stated)	none (no result: D2 ag-1, D2 PAM-1, D2 antag) | D3 ag inactive | D2 ag-3 inactive
COc1ccc(-c2nn(C)c3sc(C(=O)Nc4cccc(F)c4)cc23)cc1OC	none (no result: D2 ag-1, D2 antag, D2 ag-2, D2 PAM-2)
CCN1CCc2nc(N)sc2C1	D2 ag-1 68, D2 antag 35 | D3 ag inactive | D2 ag-3 inactive
CCOC(=O)c1ccccc1NC(=O)CSc1nc(=O)[nH]c2c1CCC2	none (no result: D2 antag, D2 ag-2, D2 PAM-2)
CCOC(=O)CCc1c(C)nc2cc(-c3cc(OC)cc(OC)c3)[nH]n2c1=O	none (no result: D2 PAM-1, D2 antag, D2 ag-2, D2 PAM-2)
CC1CN(C)C(C)C/C1=N/Oc1ccccc1[N+](=O)[O-] (configuration not stated)	D2 ag-1 41 | D3 ag inactive | D2 ag-3 inactive
CSc1ccc(CCNC(=O)c2ccc(-n3c(C)cc4c3CCCC4)cc2)cc1	none (no result: D2 antag, D2 ag-2, D2 PAM-2)
CN(Cc1ccccc1)C(=O)c1nc2ccccn2c1CNCCOc1cccnc1	D2 ag-1 41 | D3 ag inactive | D2 ag-3 inactive
O=C(C[n+]1ccccc1)Nc1cc(C(F)(F)F)ccc1Cl	none
COC(=O)CN(C)C(=O)CC1C(=O)NCCN1CC(C)(C)C (configuration not stated)	D2 ag-1 40 | D3 ag inactive | D2 ag-3 inactive
